In PubChem BioAssay (NCI) one finds growth data, which are given here for 35 molecules.

This is part of a sample that, as a whole, favours compounds with a hit. Of some 83,000 tested, about 20% had one in any assay.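 How to read the values: 0–100, growth inhibition (40 = 60% inhibited); 0, no net growth; -100 to 0, cell death (-40 = 40% of starting cells died; -100 = all dead).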 Unmarked numbers belong to inactive results. Activity calls are given as the source filed them. Rule for the calls: active = growth percent below 10; inactive = the rest.

The assay relates to MDA-MB-468 breast. Put plainly: NCI-60 one-dose screen, 48 h (100 = growth as untreated, 0 = no growth, -100 = all killed). Conditions: 10 µM unless noted.
For the molecule `Cc1ccc(C2CC(c3ccc(Nc4nc(NCCO)nc(Nc5ccc(Cl)cc5)n4)cc3)=Nc3c(N)nc(N)nc3N2)cc1` (stereo not given), the growth was -80% (active).
For the molecule `CN(C)CCCNc1nc2ccccc2c2c(=O)c3cc(F)ccc3sc12`, the growth is -6.97% (active).
Consider `CC(C)c1nn(-c2ccccc2)c(N2CCCCC2)c1/C=N/NC(N)=S`, for which the growth is 89.6%.
Regarding `Cc1cc2c3ccc(C)[n+](C)c3ccc2n1C`, the growth is 19.1%.
Consider `COc1ccc(NC(=S)N/N=C/c2ccccc2SSCCC(=O)OC[C@H]2O[C@H](O)[C@H](O)[C@@H](O)[C@@H]2O)cc1`, for which the growth was -8.32% (active).
With `Cc1cc(N2CCCCC2)nc(NCc2cc(Nc3ccnc4cc(Cl)ccc34)ccc2F)n1`, the growth was -60.3% (active).
As to `CC(C)(C)[Si](C)(C)OC1[C@@H](O[Si](C)(C)C(C)(C)C)[C@@H](CNC(=O)NC(=O)C(F)(F)F)O[C@H]1n1cnc2c(NC(=O)Nc3ccccc3)ncnc21` (stereo not given in full), the growth is 102%.
To `CC/C=C1/C(=O)C=C[C@@H]1C/C=C\CCCC(=O)OC` belongs 77.6%; to `CC(C)OC(=O)c1ccc2[nH]c(O)c(C(=Nc3ccc(N(C)C(=O)CN4CCN(C)CC4)cc3)c3ccccc3)c2c1`, -91% (active); to `O=C1CC2C=CCN2C=C1NC(=O)C1CCCCC1` (stereo not given), 96.2%.
For the molecule `COc1ccc(/C=C2\CCCC3=C2N=C2SC(C)=NN2C3c2ccc(OC)c(OC)c2)cc1OC` (stereo not given), the growth is 12.1%.
Take `NC(=O)c1ccc[n+](CC(=O)N2CCN(c3cc4c(cc3F)c(=O)c(C(=O)O)cn4C3CC3)CC2)c1`: the growth was 87.2%.
To `C=C1C(=O)O[C@H]2[C@H]1CC/C(COC(=O)CSCC(=O)OC/C1=C/CC[C@@]3(C)O[C@H]3[C@H]3OC(=O)C(=C)[C@@H]3CC1)=C\CC[C@@]1(C)O[C@@H]21` belongs -1.97% (active); to `Nc1nc(N)c2c(n1)NC1(C=C(O)c3ccccc31)C1=C(N2)c2ccccc2C1=O` (stereo not given), 127%.
To `COCCCNC(=O)c1nnn2c1nc(N)c1cc(Cl)ccc12` belongs 88.6%.
`CCCCCCNC(=O)Oc1ccc(/C(=C(/C)Cc2ccc(OC)cc2)c2ccc(OCCN3CCCCC3)cc2)cc1`: the growth is 88.6%.
For the molecule `CN=C(N)N/N=C(\c1ccccc1)c1ccc(Br)cc1`, the growth is 1.8% (active).
Consider `O=C(c1ccccc1)N(C(=O)c1ccccc1)N1CCCC1`, for which the growth is 108%.
`O=c1cc(-c2ccccc2)nc2sc(-c3c[nH]c4ccc(F)cc34)nn12`: the growth was 67.4%.
In the case of `COC1=CC(c2ccc[nH]2)=N/C1=C\c1[nH]c(C)c(CC(=O)OCc2ccccc2)c1CCC(=O)OCc1ccccc1`, the growth was -31.2% (active).
`COc1ccc(C(=O)/C=C/c2c(Cl)c3c(c(OC)c2Cl)OCC(=O)N3)cc1`: the growth is 12.4%.
For the molecule `OCc1cn(-c2ccc(Cl)cc2)nc1-c1ccc(O)cc1`, the growth is 107%.
To `C/C(=C(/c1ccc(O)cc1)c1ccc(OCCN2CCCC2)cc1)c1ccc(Cl)cc1` belongs 13.5%; to `COc1cc2c(cc1OCCCN1Cc3ccc(OCCCCC(=O)N4CCC(CCN5CCCC5)CC4)cc3C1)N=C(N)C21CCCC1`, 17.4%.
On to `CCOC(=O)c1ccc2c(c1)[n+](=O)c(C(=O)C1CCCS1)c(C(F)(F)F)n2[O-]` (stereo not given), for which the growth is -80.5% (active).
Take `Clc1cccc(Cl)c1Nc1ccc2nnc(-c3ccncc3)n2n1`: the growth is 104%.
`c1ccc(CP(Cc2ccccc2)c2ccccc2)cc1`: the growth is 98.6%.
Turning to `Cc1ccc(NC(=O)c2sc3nc(C)c(C(=O)c4ccccc4)cc3c2N)cc1`, the growth was 79%.
To `O=C(NNc1nc2cc(F)c(F)cc2n2c(CN3CC4CNCC4C3)ccc12)c1cnccn1` (stereo not given) belongs -4.58% (active); to `COc1ccc(-c2cc(-c3ccccc3)nc(SCCCC(=O)NO)n2)cc1OC`, -2.2% (active); to `COC(=O)Nc1nc2ccc(C(=O)c3cccc(I)c3)cc2[nH]1`, 2.93% (active).
Consider `O=C1/C(=C/c2ccc(-c3ccc(Cl)cc3)o2)SC(=S)N1CCc1ccc(O)cc1`, for which the growth was 87%.
To `COc1cc(C(C)=C(c2ccc(OCCN(C)C)cc2)c2ccc(OCCN(C)C)cc2)ccc1F` belongs 93.3%.
In the case of `CC1=CC[C@@H]2CC[C@]3(C)[C@H](CC[C@@H]4[C@@]5(C)CCCNC(C)(C)[C@@H]5CC[C@]43C)[C@H]2[C@@H]1C`, the growth was -47.2% (active).
On to `O=C(COCc1c(-c2ccccc2)no[n+]1[O-])Nc1ccc(C(=O)/C=C/c2ccc3c(c2)OCO3)cc1`, for which the growth was 98.7%.
